Assay outcomes deposited in PubChem BioAssay by National Center for Advancing Translational Sciences (NCATS).
Marburg entry: inhibitors of Marburg virus binding or entry into cells; Marburg virus pseudotype entry/binding inhibition, cell-based; actives 6.5% (n = 18,000); Potency, µM (highest dose often 49.2 µM), hits mostly inhibitors
Lassa entry: Lassa virus entry inhibition; Lassa virus pseudotyped entry inhibition, cell-based qHTS; Potency, µM (series often up to 49.2 µM), actives largely listed as inhibitors; actives 4.1% (n = 18,000)
Each line names hits and unclear results; the compound was inactive in the other large screens; ! = not active in a repeat. The list is not random: actives were taken first. Their share in the collection is about 8.6%. Calls follow the shape of the full dose curve; tested in HEK293 cells.

CN1C/C(=C/c2ccc(B(O)O)cc2)C(=O)/C(=C/c2ccc(B(O)O)cc2)C1	Marburg entry 6.3µM, Lassa entry 13µM
CC(C)C[C@H](NC(=O)CNC(=O)[C@H](Cc1ccc(O)cc1)NC(=O)[C@H](CO)NC(=O)[C@H](Cc1c[nH]c2ccccc12)NC(=O)[C@H](Cc1cnc[nH]1)NC(=O)[C@@H]1CCC(=O)N1)C(=O)N[C@@H](CCCN=C(N)N)C(=O)N1CCC[C@H]1C(=O)NCC(N)=O (stereo in doubt)	none
COC(=O)N[C@@H](c1ccc(Cl)cc1)C(C(C)=O)C(=O)OC (some centres undefined)	none
Fc1ccc(-c2nn3ccccc3c2-c2ccncc2)cc1	Marburg entry inconclusive
Cc1nc(NCc2c(C)nn(C)c2Cl)sc1-c1ccn(CC2COc3ccccc3O2)n1 (centres undefined)	none
COc1ccc2cc1Oc1ccc(cc1)C[C@H]1c3c(cc4c(c3Oc3cc5c(cc3OC)CCN(C)[C@@H]5C2)OCO4)CCN1C	Marburg entry 1.8µM, Lassa entry inconclusive
CO/C1=C\C(C)=C\[C@@H](C)[C@@H](O)[C@@H](C)C/C(C)=C/C=C\[C@H](OC)C([C@@H](C)[C@@H](O)[C@H](C)[C@@]2(O)C[C@@H](O)[C@H](C)C(C(C)C)O2)OC1=O (some centres undefined)	Marburg entry 0.0146µM, Lassa entry 0.0231µM
C[C@H]1COc2cccc(F)c2S(=O)(=O)N1	none
CCOC(=O)CN1C(=O)[C@]2(OC[C@@H]3Cc4ccccc4[C@H]3C=C2C)c2ccccc21	none
CCCCCCN1C[C@H](O)[C@@H](n2cc(C3CC3)nn2)C[C@H]1c1ccccc1	Marburg entry inconclusive
COc1cc(CN2CCOc3ccc(CN4CCC(O)(c5cccnc5)CC4)cc3C2)cc(OC)c1	Marburg entry 11.2µM
O=S1CCN(Cc2ccc(-c3ccc4ncnc(Nc5ccc(OCc6ccccc6)c(Cl)c5)c4c3)o2)CC1	Marburg entry inconclusive
COC(=O)CC=C[C@@H](C)[C@@H](C=NO[C@H](C)c1cn([C@@H]2COC[C@@H]2O)nn1)N[S+](=O)([O-])c1ccc(C)cc1	none
Cc1cc(C)c(OCc2cn(CC(=O)c3ccc(O)cc3)nn2)c(C)c1	none
C[C@H]1[C@H](N=[N+]=[N-])[C@H](O)CCO[C@@H]1c1ccccc1	none
O=[S+]1([O-])C[C@H](N2CC[C@@H](O)C2)[C@H](COCc2ccccc2)N1	Lassa entry inconclusive
COc1cc(OC)c2c(=O)c(-c3ccccc3)c(C)oc2c1OC	none
C=C(C)C1CC23C(=O)[C@]4(C(=O)c5ccccc5)C[C@@]5(C)CCC(CC2C1(C)C)(C4=O)[C@@]35OC (some centres undefined)	none
CC(C)CC1C(=O)N(Cc2cn(CCC3OCCCO3)nn2)CCS(=O)(=O)N1Cc1ccc(-c2ccc(F)nc2)cc1 (centres undefined)	Marburg entry inconclusive
Cn1cnc2c(NCc3ccccc3)nc(NCCO)nc21	none
Oc1ccc(Nc2nc(-c3ccc(Cl)cc3)cs2)cc1	Marburg entry inconclusive, Lassa entry 13µM
CC(CCC(=O)OC[C@H]1O[C@H](C#Cc2ccccc2)C=C[C@H]1Oc1ccc(C)cc1)=NO[C@H](C)c1cn([C@@H]2COC[C@@H]2O)nn1	none (no result: Lassa entry)
COC(=O)CC=C[C@@H](C)[C@@H](Cc1ccccc1Br)OC	none (no result: Lassa entry)
CCN1C(=O)N(S(=O)(=O)C(F)(F)F)C(c2ccccc2)C(C(=O)OC)=C1C (centres undefined)	none
CC(C)CN(C[C@@H](O)[C@H](Cc1ccccc1)NC(=O)O[C@@H]1CCOC1)S(=O)(=O)c1ccc(N)cc1	none
CCN(CC)CCOC(=O)C(Cc1cccc2ccccc12)CC1CCCO1 (centres undefined)	Marburg entry 10µM, Lassa entry inconclusive
O=C(Nc1ccc(Cl)cc1)Nc1ccc(Cl)c(C(F)(F)F)c1	Marburg entry 11µM, Lassa entry 14µM
CC[N+](CC)(CC)CCC(O)(c1ccccc1)C1CCCCC1 (centres undefined)	none
CCCCCCCCCCCCCCCCn1cc[n+](Cc2ccccc2)c1C	Marburg entry 7.1µM, Lassa entry 11µM
COc1ccccc1N1CCN(C[C@@H](C(=O)NC(C)(C)C)c2ccccc2)CC1	none
CCN1CCN(c2cc(-c3ccc(F)cc3)c3c(n2)CCCCCC3)CC1	Marburg entry 7.9µM, Lassa entry 13µM
COc1ccc(-c2oc3ccccc3c(=O)c2O)cc1OC	none
COc1cc(CNC(=O)CCCC/C=C/C(C)C)ccc1O	Lassa entry 25µM!
CC(=O)OC1CCC2(C)C3=C(CCC2C1(C)C)[C@@]1(C)CCC(C(C)CCC=C(C)C)[C@@]1(C)CC3 (some centres undefined)	none
O[C@@H](CNC[C@H](O)[C@H]1CCc2cc(F)ccc2O1)[C@@H]1CCc2cc(F)ccc2O1	Marburg entry 10µM, Lassa entry inconclusive
Fc1ccc(-c2nn3ncccc3c2-c2ccnc(Nc3ccc4c(c3)OCCO4)n2)cc1	Marburg entry 0.89µM, Lassa entry inconclusive
CCOC(=O)C1=C(CCl)NC(=O)N(C(C)=O)C1c1ccccc1 (centres undefined)	none (no result: Lassa entry)
CCN1C(=O)NC(c2ccc(Br)cc2)C(C(=O)OC)=C1C (centres undefined)	Marburg entry inconclusive
CC12C=C(C=Cc3ccc(C(F)(F)F)cc3)C(C)(C1)C(c1ccc(C(F)(F)F)cc1)CC2=O (centres undefined)	none
CC(O)C(C)OC(=O)[C@@H]1C[C@@H]2c3cccc4c3c(cn4C(C)C)C[C@H]2N(C)C1 (some centres undefined)	Lassa entry inconclusive
Cc1ccccc1CN1[C@@H](C)[C@@H](c2ccccc2)Oc2c(Cl)cccc2S1(=O)=O	none
CCOC(=O)CCN1C(=O)[C@@H]2[C@H]3[C@H](O)[C@H](O)CC(=NNC(=O)OCc4ccc(OC)cc4)[C@@H]3CC[C@H]2C1=O	Lassa entry inconclusive
CC(C)N1C(=O)[C@@H]2CSCCS(=O)(=O)N2C1=O	none
COCC=CC1=CC2=CC(=O)C(C)(OC(=O)c3cnc4ccccc4n3)C(=O)C2=CN1CCc1c[nH]c2ccccc12 (centres undefined)	none
C[C@]12[C@H](O)CC3C(CC[C@@H]4C[C@@H](O)CC[C@]34C)[C@@]1(O)CC[C@@H]2C1=CC(=O)OC1 (some centres undefined)	Marburg entry inconclusive, Lassa entry 1.1µM
COC(=O)C1=C(C)N(Cc2ccccc2)C(=NCCc2cccnc2)NC1c1ccccc1 (centres undefined)	none
CCCC[C@]12Cc3cc(OC)c(OC)cc3[C@H](O1)C1=C(CC3(CCCCC3)OC1=O)O2	none
CCN1CCC(CC(=O)Nc2n[nH]c3nnc(-c4cccc(F)c4F)cc23)CC1	none (no result: Lassa entry)
C=C(C)CCN1C(=O)NC(c2ccccc2)C(C(C)=O)=C1C (centres undefined)	none
Nc1nc(NCC2CCC(CNS(=O)(=O)c3cccc4ccccc34)CC2)nc2ccccc12 (centres undefined)	Marburg entry 11.2µM, Lassa entry inconclusive
Cc1cccc(CNc2nc(-c3ccccc3CN(C)C)nc3ccccc23)c1	Marburg entry 11µM, Lassa entry inconclusive
CN=C1C=CC(=C(c2ccc(N(C)C)cc2)c2ccc(N(C)C)cc2)C=C1	Marburg entry 2.8µM, Lassa entry 3.5µM
O=S(=O)(NCCc1ccc(F)cc1)c1ccccc1Br	none
COC(=O)C1C[C@@]23C(=NN=C(SC)C2N(C)c2ccc(OC)cc23)N1C(C)=O (some centres undefined)	none (no result: Lassa entry)
C=CC[C@H]1C(=O)N2[C@@H](C[C@@H](C)[C@@H]2c2ccccc2)[C@@H](CC=C)C(=O)N2[C@H]1C[C@@H](C)[C@@H]2c1ccccc1	Marburg entry inconclusive
CCC(C)CN1C(=O)NC(c2ccccc2)C(C(=O)OC)=C1C (centres undefined)	none (no result: Lassa entry)
c1ccc(C[C@@H](c2ccccc2)N2CCCCC2)cc1	Marburg entry inconclusive
Cc1cc2oc(=O)cc(-c3ccccc3)c2c(C)c1-c1ccc(CO)cc1	Lassa entry 11.2µM
COc1ccccc1-c1cc(NCc2cccnc2)ncn1	none
CC1=C[C@@H](COCc2ccccc2)O[C@@]2(C1)C(=O)N(Cc1ccccc1C(F)(F)F)c1ccccc12	none
Oc1cc2c(cc1O)[C@@H]1c3ccc(O)c(O)c3OC[C@]1(O)C2	Marburg entry 5.6µM
